# Screens (PubChem)
# Most compounds without a hit are left out; they make up all but 1.4% or so of the library.
# MbtI inh = MbtI salicylate synthase inhibitors, primary screen, biochemical, fluorescence intensity; P9WFX0; purified MbtI enzyme, fluorescence intensity read-out; inhibition, % (test concentration not listed); 0.89% of 100,000 active; AID 493033, 2011; in the data active = inhibition mostly above about 56%, no sharp cut-off; inactive = mostly below about 77%
# AID504770 = growth inhibition of E. coli YBA685, primary screen, V. cholerae RctB inhibitors; E. coli YBA685 rctB-dependent plasmid, OD600 growth, 3 h; stronger effect = lower value; z-score (no concentration beside the values); 0.27% of 130,000 active; AID 504770, 2011; in the data active = z-score below about -2, passing the limit was not always enough
# PV pol inh = poliovirus RdRp elongation inhibitors, primary screen, biochemical, fluorescence polarization, total intensity; Genome polyprotein (Poliovirus type 1 (strain Mahoney)), P03300; poliovirus polymerase elongation; stronger effect = lower value; % elongation, % (compound at 16.7 µg/mL); 0.66% of 150,000 active; AID 588519, 2011; in the data active = % elongation below about 90%
# Target sequence (P03300 1749-2209 limits assumed): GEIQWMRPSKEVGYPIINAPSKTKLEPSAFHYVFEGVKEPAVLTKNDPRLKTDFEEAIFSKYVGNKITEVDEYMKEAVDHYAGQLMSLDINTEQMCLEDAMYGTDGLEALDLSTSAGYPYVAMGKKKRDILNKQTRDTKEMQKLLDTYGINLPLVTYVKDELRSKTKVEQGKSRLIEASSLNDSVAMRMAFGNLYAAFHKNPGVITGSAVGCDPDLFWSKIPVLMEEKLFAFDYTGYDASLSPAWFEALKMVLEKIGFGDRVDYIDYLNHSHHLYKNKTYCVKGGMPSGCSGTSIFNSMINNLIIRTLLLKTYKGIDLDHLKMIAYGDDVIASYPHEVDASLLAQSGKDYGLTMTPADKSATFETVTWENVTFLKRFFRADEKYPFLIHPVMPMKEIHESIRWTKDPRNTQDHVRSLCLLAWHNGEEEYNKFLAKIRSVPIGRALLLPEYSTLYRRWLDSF
# Mtb MenB inh = M. tuberculosis MenB inhibitors, primary screen, biochemical, absorbance. inhibition, % (test concentration not listed). MenB enzyme assay, absorbance read-out. 0.43% of 100,000 active. 1,4-dihydroxy-2-naphthoyl-CoA synthase (Mycobacterium tuberculosis (strain ATCC 25618 / …; in the data active = inhibition above about 21%, passing the limit was not always enough
# Starred values were filed as active, the others as inactive; . = not tested or not shown.
SMILES,MbtI inh,AID504770,PV pol inh,Mtb MenB inh
C=CCn1c(CSCc2ccc(F)cc2)n[nH]c1=S,64.0*,1.5,97.0,-14.7
CCCNC(=O)Nc1cn(CC(C)C)c(=O)c2ccccc12,120.0,-0.9,16.0*,1.3
CN=C(Nc1ccnn1C1CCCCC1)c1ccccc1,-4.5,-0.05,102.0,1.2
O=C(/C=C/c1cccs1)NCCOc1ccccc1,15.0,0.55,101.0,-1.7
COc1cccc(C(=O)CC#N)c1,-8.2,-0.65,104.0,-0.1
C=CCn1c(C)cc(C(=O)COn2nnc3ccc(Cl)cc32)c1C,-0.1,-1.7,107.0,-35.3
CC1=CC(=O)C(N(C)C2CCS(=O)(=O)C2)=CC1=O (configuration not stated),100.0*,1.8,96.0,2.6
O=C(Oc1ccccc1OC(=O)c1ccccc1)c1ccccc1,9.8,-0.35,102.0,-34.3
COc1cc(Cl)c(NS(=O)(=O)c2ccc(-c3cnc(C4CC4)o3)cc2)c(OC)c1,.,.,87.0*,.
